Results as given in PubChem BioAssay AID652192 (Johns Hopkins Ion Channel Center, 2013).
Entries with a potency or affinity are not part of this list. The source made the active and inactive calls.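 How the source made its calls: active means peak inhibition of the KCNQ2 potassium channel over 30% at some tested dose, with a fitted dose response curve; inactive means no inhibition at any dose, or no curve fitted.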

Molecular target: Potassium voltage-gated channel subfamily KQT member 2 (Rattus norvegicus) (UniProt O88943)
Sequence (O88943 whole entry, looked up): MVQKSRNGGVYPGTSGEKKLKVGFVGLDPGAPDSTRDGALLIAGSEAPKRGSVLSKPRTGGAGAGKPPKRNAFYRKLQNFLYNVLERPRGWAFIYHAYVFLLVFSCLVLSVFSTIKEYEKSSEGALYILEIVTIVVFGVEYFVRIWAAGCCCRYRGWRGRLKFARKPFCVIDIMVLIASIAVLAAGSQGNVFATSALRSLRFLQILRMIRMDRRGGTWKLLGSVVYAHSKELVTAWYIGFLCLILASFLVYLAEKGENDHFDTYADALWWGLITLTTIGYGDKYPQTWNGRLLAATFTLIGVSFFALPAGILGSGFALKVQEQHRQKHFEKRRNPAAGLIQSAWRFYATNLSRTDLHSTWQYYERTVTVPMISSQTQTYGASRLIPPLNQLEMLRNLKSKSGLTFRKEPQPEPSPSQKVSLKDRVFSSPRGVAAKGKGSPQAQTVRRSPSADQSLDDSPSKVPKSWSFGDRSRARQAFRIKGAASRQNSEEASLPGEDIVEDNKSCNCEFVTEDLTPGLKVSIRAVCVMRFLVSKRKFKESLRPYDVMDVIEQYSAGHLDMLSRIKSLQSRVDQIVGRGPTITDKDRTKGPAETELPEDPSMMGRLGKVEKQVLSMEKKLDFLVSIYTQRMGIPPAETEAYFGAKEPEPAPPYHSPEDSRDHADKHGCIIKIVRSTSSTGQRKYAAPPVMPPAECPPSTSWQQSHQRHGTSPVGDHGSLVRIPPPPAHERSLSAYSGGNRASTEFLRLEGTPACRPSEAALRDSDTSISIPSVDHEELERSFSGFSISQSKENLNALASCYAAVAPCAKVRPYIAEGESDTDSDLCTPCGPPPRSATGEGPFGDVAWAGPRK
Experiment: block of rat KCNQ2 potassium channel – cell-based, FluxOR thallium flux, concentration-response, selectivity assay for TASK1 inhibitor project, SAR follow-up (AID 652192)
Conditions: KCNQ2 cell line, FluxOR thallium flux fluorescence; series mostly up to 30 µM

outcome, inactive:
COc1ccccc1NC(=O)c1cccc(NC(=O)C2CCCC2)c1
O=C(Nc1cccc(NC(=O)c2ccco2)c1)c1ccccc1
COc1ccccc1NC(=O)c1cccc(NC(=O)c2ccccc2)c1
CCOc1ccccc1NC(=O)c1cccc(NC(=O)c2ccccc2Cl)c1
COc1cccc(C(=O)Nc2cccc(NC(=O)c3ccccc3)c2)c1
O=C(Nc1cccc(NC(=O)c2ccccn2)c1)c1ccccc1
O=C(Nc1cccc(NC(=O)c2ccoc2)c1)c1ccccc1
COc1ccccc1C(=O)Nc1cc(NC(=O)c2ccccc2C(C)C)ccc1F
O=C(Nc1ccccc1Cl)c1cccc(NC(=O)C2CCCC2)c1
COc1ccccc1C(=O)Nc1cc(NC(=O)c2cccc(C)c2)ccc1F
Cc1cccc(C(=O)Nc2cccc(NC(=O)c3ccccc3Cl)c2)c1
CCOc1ccccc1NC(=O)c1cccc(NC(=O)C(C)(C)C)c1
Cc1cccc(C(=O)Nc2cccc(NC(=O)c3ccccc3C)c2)c1
Cc1cccc(C(=O)Nc2cccc(NC(=O)c3ccncc3)c2)c1
